Results: PubChem BioAssay (NCI)
Compounds without any hit were thinned out: in the full panel of roughly 79,000, 15% have a hit. Active and inactive are the calls of the source. Rule as the data show it: active = growth inhibition above about 70%; inactive = the rest.

Tests used:
[1] = NCI Yeast Anticancer Drug Screen. Data for the rad52 strain (AID 147);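 also: 0% = growth of vehicle-treated control cultures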; details: S. cerevisiae rad52 mutant growth inhibition, stronger effect = higher value
Procedure, shortened: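 Inhibition of yeast growth, referenced to vehicle controls, was the measured output for a strain with defective DNA damage repair.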

[2] = NCI Yeast Anticancer Drug Screen. Data for the wt1 strain (AID 149);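 also: 0% = growth of vehicle-treated wt1 cultures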; details: S. cerevisiae wt1 strain (SPY 50644) growth inhibition, stronger effect = higher value
Procedure, shortened: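 Each compound is tested on wt1 yeast and the loss of growth versus vehicle gives the inhibition value.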

[3] = NCI Yeast Anticancer Drug Screen. Data for the rad50EPP+ strain (AID 151);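 also: 0% = growth of vehicle-treated control cultures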; details: S. cerevisiae rad50 mutant strain, stronger effect = higher value
Procedure, shortened: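 Genetically defined yeast (rad50EPP+, DNA damage repair alteration) is grown with compound, and inhibition of growth is expressed relative to vehicle-treated controls.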

[4] = NCI Yeast Anticancer Drug Screen. Data for the mgt1 strain (AID 153); details: S. cerevisiae mgt1 mutant growth inhibition, stronger effect = higher value
Procedure, shortened: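 In the mgt1 strain, test compounds were added and growth inhibition was determined relative to vehicle-treated controls.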

[5] = NCI Yeast Anticancer Drug Screen. Data for the rad50 strain (AID 155);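 also: 0% = growth of vehicle-only cultures of the same strain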; details: S. cerevisiae rad50 strain growth inhibition, stronger effect = higher value
Procedure, shortened: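 Vehicle-treated cultures provide the reference for the growth inhibition reported for compound-exposed, repair-deficient yeast.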

[6] = NCI Yeast Anticancer Drug Screen. Data for the mec2-1 strain (AID 157); details: S. cerevisiae mec2-1 strain, stronger effect = higher value
Procedure, shortened: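 Each compound was tested on mec2-1 yeast, a strain altered in DNA damage repair or cell cycle control. Growth inhibition is reported relative to vehicle.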

[7] = NCI Yeast Anticancer Drug Screen. Data for the sgs1 mgt1 strain (AID 161);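 also: 0% = growth of cultures given vehicle only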; details: S. cerevisiae sgs1 mgt1 strain, stronger effect = higher value
Procedure, shortened: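 Inhibition of yeast growth, normalised to vehicle-treated controls, is reported for a strain bearing genetic alterations in DNA damage repair.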

[8] = NCI Yeast Anticancer Drug Screen. Data for the CLN2oe strain (AID 163);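 also: 0% = growth of vehicle-only control cultures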; details: S. cerevisiae CLN2oe strain, stronger effect = higher value
Procedure, shortened: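 First, the altered yeast strain was treated with each compound; second, its growth was measured; finally, inhibition was derived by comparison with vehicle controls.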

[9] = NCI Yeast Anticancer Drug Screen. Data for the cln2 rad14 strain (AID 165);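 also: 0% = growth equal to vehicle treated cultures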; details: S. cerevisiae cln2 rad14 strain, stronger effect = higher value
Procedure, shortened: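 Test compounds were added to cln2 rad14 yeast cultures; inhibition of growth was then determined by comparison with vehicle treatment.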

[10] = NCI Yeast Anticancer Drug Screen. Data for the bub3 strain (AID 167); details: S. cerevisiae bub3 mutant strain, stronger effect = higher value
Procedure, shortened: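 Mutant yeast screening strain plus compound; vehicle-treated cultures serve as the 0% inhibition reference.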

[11] = NCI Yeast Anticancer Drug Screen. Data for the wt2 strain (AID 169); details: S. cerevisiae wt2 strain growth inhibition, stronger effect = higher value
Procedure, shortened: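 The panel's yeast strains carry defined changes in DNA repair or cell cycle genes. Each strain is grown with compound, and growth loss is scored relative to vehicle.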

[12] = NCI Yeast Anticancer Drug Screen. Data for the mlh1 strain (AID 171);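 also: 0% = growth of vehicle-treated control cultures of the same strain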; details: S. cerevisiae mlh1 strain growth inhibition, stronger effect = higher value
Procedure, shortened: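 Inhibition values reflect reduced yeast growth in the presence of compound, referenced to vehicle controls, using a strain chosen for its alteration in DNA repair or cell cycle control.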

[13] = NCI Yeast Anticancer Drug Screen. Data for the sgs1 strain (AID 173);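 also: 0% = growth of vehicle-only control cultures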; details: S. cerevisiae sgs1 mutant, stronger effect = higher value
Procedure, shortened: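 Vehicle-treated cultures served as reference for growth inhibition of a yeast strain altered in DNA damage repair or cell cycle control after compound exposure.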

[14] = NCI Yeast Anticancer Drug Screen. Data for the mlh1 rad18 strain (AID 175); details: S. cerevisiae mlh1 rad18 strain growth inhibition, stronger effect = higher value
Procedure, shortened: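 Inhibition values reflect reduced growth of mutant yeast versus vehicle-treated controls following compound exposure; the mutations affect DNA damage repair.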

[15] = NCI Yeast Anticancer Drug Screen. Data for the rad18 strain (AID 177); details: S. cerevisiae rad18 mutant growth inhibition, stronger effect = higher value
Procedure, shortened: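 Steps: expose repair-mutant yeast to compound; measure growth; express as inhibition relative to vehicle control.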

[16] = NCI Yeast Anticancer Drug Screen. Data for the rad14 strain (AID 159);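 also: 0% = growth of vehicle-treated control cultures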; details: S. cerevisiae rad14 strain growth inhibition, stronger effect = higher value
Procedure, shortened: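 Inhibition of growth is reported for a repair-deficient yeast mutant following compound treatment, calculated relative to cultures that received vehicle.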

[17] = at 5.0 µM (retest, dose inferred, filed as 0.5)
[18] = at 50.0 µM (retest, dose inferred, filed as 5.0)

Measured: growth inhibition

COC1CCC(O)C(/C=C/[N+](=O)[O-])C1 (stereo unspecified)
active: [1]; at 3.7 µM 81% | [1]; at 11.0 µM 99% | [1]; at 33.0 µM 99% | [1]; at 100.0 µM 99% | [2]; at 11.0 µM 99% | [2]; at 33.0 µM 99% | [2]; at 100.0 µM 99% | [3]; at 33.0 µM 94% | [3]; at 100.0 µM 99% | [4]; at 11.0 µM 99% | [4]; at 33.0 µM 100% | [4]; at 100.0 µM 99% | [5]; at 3.7 µM 83% | [5]; at 11.0 µM 99% | [5]; at 33.0 µM 99% | [5]; [18] 99% | [5]; at 50.0 µM 98.7% | [5]; at 100.0 µM 99% | [6]; at 11.0 µM 100% | [6]; at 33.0 µM 99% | [6]; [18] 100% | [6]; at 50.0 µM 99.6% | [6]; at 100.0 µM 99% | [7]; [18] 100% | [7]; at 50.0 µM 98.2% | [8]; at 11.0 µM 99% | [8]; at 33.0 µM 99% | [8]; at 100.0 µM 99% | [9]; [18] 99% | [9]; at 50.0 µM 89.8% | [10]; [17] 79% | [10]; at 11.0 µM 99% | [10]; at 33.0 µM 99% | [10]; [18] 100% | [10]; at 50.0 µM 98.7% | [10]; at 100.0 µM 99% | [11]; at 11.0 µM 99% | [11]; at 33.0 µM 99% | [11]; at 100.0 µM 99% | [12]; at 3.7 µM 79% | [12]; at 11.0 µM 99% | [12]; at 33.0 µM 99% | [12]; at 100.0 µM 100% | [13]; at 11.0 µM 99% | [13]; at 33.0 µM 99% | [13]; at 100.0 µM 98% | [14]; [17] 79% | [14]; [18] 99% | [14]; at 50.0 µM 98.2% | [15]; at 11.0 µM 99% | [15]; at 33.0 µM 99% | [15]; at 100.0 µM 99%
inactive: [1]; at 1.2 µM 27% | [2]; at 1.2 µM 3% | [2]; at 3.7 µM 18% | [3]; at 1.2 µM 6% | [3]; at 3.7 µM 19% | [3]; at 11.0 µM 56% | [4]; at 1.2 µM 8% | [4]; at 3.7 µM 63% | [5]; at 1.2 µM 29% | [5]; [17] 50% | [6]; at 1.2 µM 5% | [6]; at 3.7 µM 42% | [6]; [17] 21% | [7]; [17] 67% | [8]; at 1.2 µM 0% | [8]; at 3.7 µM 15% | [9]; [17] 17% | [10]; at 1.2 µM 4% | [10]; at 3.7 µM 32% | [11]; at 1.2 µM 9% | [11]; at 3.7 µM 66% | [12]; at 1.2 µM 13% | [13]; at 1.2 µM 13% | [13]; at 3.7 µM 68% | [15]; at 1.2 µM 12% | [15]; at 3.7 µM 65%

CCCCCCCCCCCC(O)S(=O)(=O)O (stereo unspecified)
inactive: [1]; at 1.2 µM 0% | [1]; at 3.7 µM 0% | [1]; at 11.0 µM -3% | [1]; at 33.0 µM 2% | [1]; at 100.0 µM 55% | [2]; at 1.2 µM -2% | [2]; at 3.7 µM -1% | [2]; at 11.0 µM -4% | [2]; at 33.0 µM 1% | [2]; at 100.0 µM 15% | [3]; at 1.2 µM 7% | [3]; at 3.7 µM 3% | [3]; at 11.0 µM 7% | [3]; at 33.0 µM 15% | [3]; at 100.0 µM 58% | [5]; at 1.2 µM 4% | [5]; at 3.7 µM 3% | [5]; [17] -13% | [5]; at 11.0 µM -2% | [5]; at 33.0 µM 2% | [5]; [18] 20% | [5]; at 50.0 µM -3.6% | [5]; at 100.0 µM 50% | [6]; at 1.2 µM -1% | [6]; at 3.7 µM 0% | [6]; [17] -17% | [6]; at 11.0 µM -2% | [6]; at 33.0 µM -1% | [6]; [18] -23% | [6]; at 50.0 µM 37.9% | [16]; at 1.2 µM 3% | [16]; at 3.7 µM 4% | [16]; at 11.0 µM 2% | [16]; at 33.0 µM 10% | [7]; [17] -10% | [7]; [18] 17% | [7]; at 50.0 µM 0.05% | [8]; at 1.2 µM -2% | [8]; at 3.7 µM -1% | [8]; at 11.0 µM -2% | [8]; at 33.0 µM -2% | [8]; at 100.0 µM 66% | [9]; [17] -5% | [9]; [18] 6% | [9]; at 50.0 µM -14.4% | [10]; at 1.2 µM 1% | [10]; at 3.7 µM -1% | [10]; [17] 0% | [10]; at 11.0 µM -2% | [10]; at 33.0 µM 0% | [10]; [18] 59% | [10]; at 50.0 µM 7.55% | [10]; at 100.0 µM 12% | [11]; at 1.2 µM -4% | [11]; at 3.7 µM -9% | [11]; at 11.0 µM -7% | [11]; at 33.0 µM -11% | [12]; at 1.2 µM 0% | [12]; at 3.7 µM 0% | [12]; at 11.0 µM -2% | [12]; at 33.0 µM 3% | [13]; at 1.2 µM 1% | [13]; at 3.7 µM -2% | [13]; at 11.0 µM -12% | [13]; at 33.0 µM 6% | [14]; [17] 7% | [14]; [18] 39% | [14]; at 50.0 µM 17.4% | [15]; at 1.2 µM 1% | [15]; at 3.7 µM 1% | [15]; at 11.0 µM -2% | [15]; at 33.0 µM -1%
active: [6]; at 100.0 µM 74% | [16]; at 100.0 µM 95% | [11]; at 100.0 µM 98% | [12]; at 100.0 µM 94% | [13]; at 100.0 µM 96% | [15]; at 100.0 µM 90%
